Measurements taken from PubChem BioAssay AID1159580 (chemical genetic matrix, 2015).
Screen size: about 5,500 compounds; about 2,000 (36%) were called active. Roughly 18% stayed inconclusive and do not appear here. Cut-off read from the data, not from the text of the source: active = normalized growth mostly below about 0.91 (no sharp cut-off); inconclusive = no clear call, values can overlap the other calls; inactive = mostly above about 0.92. The list shows a part of the results.

Assay: chemical genetic growth profiling, strain panel (AID 1159580);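 note: tested at 20 µM; growth read once vehicle control cultures reached saturation at 30 °C; 1 = growth at the plate median or of vehicle wells; lower values mean less growth of the strain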
Details: growth OD

Measured: normalized growth

CC(C)(C)NC[C@@H](O)COc1nsnc1N1CCOCC1
inactive: S. cerevisiae deletion strains, locus YJR075W, strain HOC1, stronger effect = lower value 0.995 | S. cerevisiae deletion strains, locus YKL009W, strain mrt4, stronger effect = lower value 1.03 | S. cerevisiae deletion strains, locus YKL068W, stronger effect = lower value 0.989 | S. cerevisiae deletion strains, locus YKL085W, strain MDH1 (second series), stronger effect = lower value 0.983 | S. cerevisiae deletion strains, locus YKL085W, strain MDH1, stronger effect = lower value 0.983 | S. cerevisiae deletion strains, locus YKL160W, strain elf1, stronger effect = lower value 1.01 | S. cerevisiae deletion strains, locus YKR001C, strain vps1, stronger effect = lower value 0.952 | S. cerevisiae deletion strains, locus YKR026C, strain gcn3, stronger effect = lower value 1.02 | S. cerevisiae deletion strains, locus YKR091W, strain srl3, stronger effect = lower value 1.01 | S. cerevisiae deletion strains, locus YLL001W, strain dnm1, stronger effect = lower value 1 | S. cerevisiae deletion strains, locus YLL026W, stronger effect = lower value 1.01 | S. cerevisiae deletion strains, locus YLL041C, strain sdh2, stronger effect = lower value 1.03 | S. cerevisiae deletion strains, locus YLR027C, strain aat2, stronger effect = lower value 1.01 | S. cerevisiae deletion strains, locus YLR039C, strain RIC1, stronger effect = lower value 1.01 | S. cerevisiae deletion strains, locus YLR058C, strain SHM2, stronger effect = lower value 1 | S. cerevisiae deletion strains, locus YLR102C, strain apc9, stronger effect = lower value 0.976 | S. cerevisiae deletion strains, locus YLR113W, strain HOG1, stronger effect = lower value 0.975 | S. cerevisiae deletion strains, locus YLR221C, strain rsa3, stronger effect = lower value 0.995 | S. cerevisiae deletion strains, locus YLR258W, strain gsy2, stronger effect = lower value 1.01 | S. cerevisiae deletion strains, locus YLR262C, strain YPT6 (second series), stronger effect = lower value 1.03 | S. cerevisiae deletion strains, locus YLR262C, strain YPT6, stronger effect = lower value 1.02 | S. cerevisiae deletion strains, locus YLR268W, strain sec22, stronger effect = lower value 0.961 | S. cerevisiae deletion strains, locus YLR320W, strain mms22, stronger effect = lower value 0.997 | S. cerevisiae deletion strains, locus YLR330W, strain CHS5, stronger effect = lower value 0.989 | S. cerevisiae deletion strains, locus YLR342W, strain FKS1 (second series), stronger effect = lower value 0.992 | S. cerevisiae deletion strains, locus YLR342W, strain FKS1, stronger effect = lower value 1 | S. cerevisiae deletion strains, locus YLR357W, strain rsc2, stronger effect = lower value 0.998 | S. cerevisiae deletion strains, locus YLR370C, strain arc18, stronger effect = lower value 1.02 | S. cerevisiae deletion strains, locus YLR371W, strain rom2, stronger effect = lower value 0.977 | S. cerevisiae deletion strains, locus YLR384C, strain iki3, stronger effect = lower value 1.01 | S. cerevisiae deletion strains, locus YLR418C, strain cdc73, stronger effect = lower value 1.03 | S. cerevisiae deletion strains, locus YML016C, strain PPZ1, stronger effect = lower value 0.988 | S. cerevisiae deletion strains, locus YML032C, strain rad52, stronger effect = lower value 1.01 | S. cerevisiae deletion strains, locus YML120C, strain ndi1, stronger effect = lower value 1.02 | S. cerevisiae deletion strains, locus YML124C, strain tub3, stronger effect = lower value 0.988 | S. cerevisiae deletion strains, locus YMR058W, strain fet3, stronger effect = lower value 1 | S. cerevisiae deletion strains, locus YMR078C, strain ctf18, stronger effect = lower value 0.972 | S. cerevisiae deletion strains, locus YMR125W, strain sto1, stronger effect = lower value 1.02 | S. cerevisiae deletion strains, locus YMR129W, stronger effect = lower value 1.02 | S. cerevisiae deletion strains, locus YMR205C, strain PFK2, stronger effect = lower value 1.02 | S. cerevisiae deletion strains, locus YMR223W, strain ubp8, stronger effect = lower value 1.02 | S. cerevisiae deletion strains, locus YMR231W, strain pep5, stronger effect = lower value 1.01 | S. cerevisiae deletion strains, locus YMR263W, strain SAP30, stronger effect = lower value 0.997 | S. cerevisiae deletion strains, locus YMR307W, strain GAS1, stronger effect = lower value 0.921 | S. cerevisiae deletion strains, locus YNL067W, strain RPL9B, stronger effect = lower value 0.999 | S. cerevisiae deletion strains, locus YNL071W, strain lat1, stronger effect = lower value 1.01 | S. cerevisiae deletion strains, locus YNL153C, strain GIM3, stronger effect = lower value 0.988 | S. cerevisiae deletion strains, locus YNL183C, strain NPR1, stronger effect = lower value 0.934 | S. cerevisiae deletion strains, locus YNL209W, strain ssb2, stronger effect = lower value 1.02 | S. cerevisiae deletion strains, locus YNL233W, strain BNI4, stronger effect = lower value 0.973 | S. cerevisiae deletion strains, locus YNL248C, strain rpa49, stronger effect = lower value 1.02 | S. cerevisiae deletion strains, locus YNL250W, strain rad50, stronger effect = lower value 0.969 | S. cerevisiae deletion strains, locus YNL271C, strain bni1, stronger effect = lower value 0.985 | S. cerevisiae deletion strains, locus YNL298W, strain CLA4, stronger effect = lower value 0.993 | S. cerevisiae deletion strains, locus YNL307C, strain MCK1, stronger effect = lower value 0.974 | S. cerevisiae deletion strains, locus YNL322C, strain KRE1 (second series), stronger effect = lower value 1 | S. cerevisiae deletion strains, locus YNL322C, strain KRE1, stronger effect = lower value 0.993 | S. cerevisiae deletion strains, locus YNR049C, strain mso1, stronger effect = lower value 1.01 | S. cerevisiae deletion strains, locus YNR052C, strain pop2, stronger effect = lower value 0.994 | S. cerevisiae deletion strains, locus YOL006C, strain TOP1, stronger effect = lower value 0.993 | S. cerevisiae deletion strains, locus YOL012C, strain htz1 0.711 | S. cerevisiae deletion strains, locus YOL147C, strain pex11, stronger effect = lower value 0.993 | S. cerevisiae deletion strains, locus YOR001W, strain rrp6, stronger effect = lower value 1.02 | S. cerevisiae deletion strains, locus YOR061W, strain CKA2, stronger effect = lower value 1 | S. cerevisiae deletion strains, locus YOR069W, strain VPS5, stronger effect = lower value 0.99 | S. cerevisiae deletion strains, locus YOR070C, strain gyp1, stronger effect = lower value 1.01 | S. cerevisiae deletion strains, locus YOR080W, strain dia2, stronger effect = lower value 1.02 | S. cerevisiae deletion strains, locus YOR083W, strain WHI5, stronger effect = lower value 0.981 | S. cerevisiae deletion strains, locus YOR106W, strain vam3, stronger effect = lower value 1.03 | S. cerevisiae deletion strains, locus YOR136W, strain idh2, stronger effect = lower value 0.988 | S. cerevisiae deletion strains, locus YOR144C, strain elg1, stronger effect = lower value 0.982 | S. cerevisiae deletion strains, locus YOR184W, strain ser1, stronger effect = lower value 0.989 | S. cerevisiae deletion strains, locus YOR231W, strain MKK1, stronger effect = lower value 0.988 | S. cerevisiae deletion strains, locus YOR265W, strain rbl2, stronger effect = lower value 1.02 | S. cerevisiae deletion strains, locus YOR270C, strain vph1, stronger effect = lower value 1.04 | S. cerevisiae deletion strains, locus YOR290C, strain snf2, stronger effect = lower value 1.01 | S. cerevisiae deletion strains, locus YOR316C, strain cot1, stronger effect = lower value 0.978 | S. cerevisiae deletion strains, locus YPL051W, strain arl3, stronger effect = lower value 1.01 | S. cerevisiae deletion strains, locus YPL078C, strain atp4, stronger effect = lower value 1.01 | S. cerevisiae deletion strains, locus YPL106C, strain sse1, stronger effect = lower value 0.994 | S. cerevisiae deletion strains, locus YPL240C, strain hsp82, stronger effect = lower value 1.02 | S. cerevisiae deletion strains, locus YPL241C, strain CIN2, stronger effect = lower value 0.992 | S. cerevisiae deletion strains, locus YPL256C, strain CLN2, stronger effect = lower value 0.984 | S. cerevisiae deletion strains, locus YPR119W, strain clb2, stronger effect = lower value 0.983 | S. cerevisiae deletion strains, locus YPR141C, strain kar3, stronger effect = lower value 0.973 | S. cerevisiae deletion strains, locus YPR163C, strain tif3, stronger effect = lower value 0.982 | S. cerevisiae deletion strains, locus YPR167C, strain met16, stronger effect = lower value 0.989 | S. cerevisiae deletion strains, strain wtn01, stronger effect = lower value 0.943 | S. cerevisiae strains, strain wild type, stronger effect = lower value 0.994
